# Bioassay records from PubChem BioAssay.
# A3A deaminase: APOBEC3A ssDNA deaminase inhibitors, primary screen, selectivity assay for APOBEC3G inhibitor project, biochemical, FAM/TAMRA oligo cleavage fluorescence | recombinant A3A, FAM/TAMRA ssDNA deamination fluorescence | inhibition, % at 20 µM | 0.41% of 330,000 active | DNA dC->dU-editing enzyme APOBEC-3A (Homo sapiens), P31941;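 active = at least 40% inhibition at 20 µM here, with at most 30% in a related deaminase screen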
# GC-B act: human GC-B receptor activators, primary screen, HEK293 GC-B cells, cGMP TR-FRET, EC30 CNP | Atrial natriuretic peptide receptor 2 (Homo sapiens), P20594 | 0% at EC30 CNP, 100% saturating CNP | activation, % at 10 µM | 0.11% of 370,000 active | AID 1920062, 2024;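 active = activation at 10 µM reaching about 35% in either raw or pattern-adjusted values, limit read from the data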
# Target sequence (P20594 whole entry, looked up): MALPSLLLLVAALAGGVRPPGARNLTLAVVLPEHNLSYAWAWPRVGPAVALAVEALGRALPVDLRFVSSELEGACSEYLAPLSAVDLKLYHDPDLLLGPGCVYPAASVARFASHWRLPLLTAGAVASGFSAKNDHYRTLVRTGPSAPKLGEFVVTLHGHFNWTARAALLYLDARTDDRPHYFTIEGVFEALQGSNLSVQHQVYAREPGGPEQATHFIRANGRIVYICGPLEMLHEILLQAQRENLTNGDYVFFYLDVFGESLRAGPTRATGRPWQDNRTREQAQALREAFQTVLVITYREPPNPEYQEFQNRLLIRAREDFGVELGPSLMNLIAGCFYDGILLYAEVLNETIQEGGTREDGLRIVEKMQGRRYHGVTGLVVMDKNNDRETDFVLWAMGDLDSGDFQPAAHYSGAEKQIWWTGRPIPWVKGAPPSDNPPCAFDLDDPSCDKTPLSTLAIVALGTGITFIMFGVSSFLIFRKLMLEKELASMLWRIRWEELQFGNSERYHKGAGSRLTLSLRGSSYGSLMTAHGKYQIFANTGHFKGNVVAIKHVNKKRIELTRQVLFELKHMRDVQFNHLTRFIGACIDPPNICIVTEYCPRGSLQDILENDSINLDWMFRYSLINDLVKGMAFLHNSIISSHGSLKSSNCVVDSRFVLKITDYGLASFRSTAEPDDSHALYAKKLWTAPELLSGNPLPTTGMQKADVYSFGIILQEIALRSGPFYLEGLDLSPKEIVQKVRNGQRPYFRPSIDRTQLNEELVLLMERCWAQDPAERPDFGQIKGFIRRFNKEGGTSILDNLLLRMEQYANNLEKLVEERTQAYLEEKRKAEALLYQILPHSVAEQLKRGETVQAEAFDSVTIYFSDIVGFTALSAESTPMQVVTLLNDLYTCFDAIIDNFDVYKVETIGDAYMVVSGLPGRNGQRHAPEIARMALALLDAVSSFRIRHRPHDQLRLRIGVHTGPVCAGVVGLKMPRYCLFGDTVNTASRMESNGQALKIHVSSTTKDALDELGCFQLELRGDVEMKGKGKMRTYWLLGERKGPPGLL
# APOBEC3G inh: APOBEC3G DNA deaminase inhibitors, primary screen, biochemical, fluorescence, single-stranded DNA substrate, uHTS | DNA dC->dU-editing enzyme APOBEC-3G (Homo sapiens), Q9HC16 | inhibition, % at 20 µM | 0.28% of 330,000 active | recombinant A3G, ssDNA deamination FAM/TAMRA fluorescence;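 active = inhibition of at least 40% at 20 µM, with no more than 30% in the related APOBEC3A deaminase screen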
# NPR1 activator: GC-A stimulated cGMP production enhancers – HEK293 GC-A cells, cGMP TR-FRET, EC30 ANP, primary screen. 0% at EC30 ANP, 100% saturating ANP. activation, % at 10 µM. 0.14% of 370,000 active; in the data active = activation above about 40%
# Neddylation inh: inhibitors of cullin neddylation, primary screen, biochemical, TR-FRET, uHTS, NAE and Ubc12. NEDD8-conjugating enzyme Ubc12 (Homo sapiens) + NEDD8-activating enzyme E1 regulatory …. inhibition, % at 25 µM. 0.58% of 360,000 active. AID 651699, 2012; in the data active = inhibition above about 36%
# PfGluPho inh: PfG6PD enzyme inhibitors, primary screen, biochemical, fluorescence intensity, uHTS | glucose-6-phosphate dehydrogenase-6-phosphogluconolactonase (Plasmodium falciparum 3D7) | PfGluPho enzyme, NADPH resazurin-diaphorase fluorescence | inhibition, % at 20 µM | 0.78% of 350,000 active | AID 504690, 2011;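 active = inhibition reaching at least a set limit at 20 µM in the primary screen, cut at about 59% in these data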
# Hits are given with their value; n = inactive; x = not tested or not shown. Sampled rows, rich in hits. Any-hit rate of the full collection: about 2%.
SMILES,A3A deaminase,GC-B act,APOBEC3G inh,NPR1 activator,Neddylation inh,PfGluPho inh
CN(C)CC1CC/C(=C\c2ccc(O)cc2)C1=O (configuration not stated),x,n,x,n,n,61.3
Cc1cccc(-n2c(SCC(=O)O)nc3sc4c(c3c2=O)CCCC4)c1,n,45.5,n,n,n,n
CCCCN1C(=O)N2Cc3ccc(C)cc3C2CS1(=O)=O (configuration not stated),x,n,x,n,x,x
CCCc1nn(C)c2c(=O)[nH]c(-c3cc(S(=O)(=O)Nc4ccc(NC(C)=O)cc4)ccc3OCC)nc12,n,55,n,41,n,n
Cc1nc(N2CCN(C(=O)c3ccc(Cl)cc3)CC2)c(C#N)c2c1COC(C)(C)C2,n,n,n,n,40.9,n
Cc1cccn2c(=O)c3cc(C(=O)NCc4ccco4)c(=N)n(C4CCCCC4)c3nc12,n,x,n,x,x,n
Cc1sc2c(c1C)C(=O)NC(c1ccccc1F)N2 (configuration not stated),n,n,n,n,n,74.7
O=C(CCN1CCN(c2ccccc2)CC1)c1ccc(Cl)cc1,n,n,n,44.0,n,n
COc1ccc(N2CCc3c(C)nc4c(OC)cc(OC)cc4c32)cc1,n,n,n,n,n,n
Cc1ccc2c(CC(=O)OC3CCOC3=O)coc2c1 (configuration not stated),n,n,n,43,n,n
O=C1CCCc2c1cc(-c1ccccc1)n2-c1ccc(O)cc1,n,n,n,75.5,n,n
N#Cc1c(N)n(Cc2ccccc2)c(=O)c2cc([N+](=O)[O-])ccc12,n,n,n,47.2,n,n
O=C(NC1CCCCN(Cc2cccc(C(F)(F)F)c2)C1=O)c1ccc(Cl)c(Cl)c1 (configuration not stated),x,n,x,n,x,x
CCOC(=O)N1C(=O)C[C@](Sc2ccc(OC)cc2)(C(=O)N2CCCC2)[C@H]1c1ccc(OC)cc1,x,n,x,n,x,x
Cc1ccc(C(=O)O)cc1-c1ccc(/C=C2/NC(=O)N(c3ccccc3)C2=O)o1,n,n,n,n,47.4,n
CCOC(=O)C1=NOC(C(=O)NCc2ccccc2)(C(=O)c2ccc(OC)cc2)C1 (configuration not stated),x,n,x,n,x,x
CCn1c(=O)c(C(=O)CN2c3ccccc3CC2C)c(N)n(Cc2ccccc2)c1=O (configuration not stated),n,n,n,41,n,n
O=C(Nc1nc2cc3c(cc2s1)OCCO3)c1ccco1,n,n,n,n,43.2,n
CC(C)(C)c1ccc(-c2nnc(SCC3CCCCO3)n2-c2ccc(Cl)cc2)cc1 (configuration not stated),x,n,x,n,x,x
CC(=O)Oc1c(-c2ccco2)oc2ccccc2c1=O,n,n,n,n,46,n
c1ccc(-c2nc3cnccn3c2Nc2ccc3c(c2)OCCO3)cc1,n,36,n,45,n,n
COCc1c(C(=O)N2CCN(S(=O)(=O)c3ccccc3Cl)CC2)oc2ccccc12,n,n,n,n,n,n
O=C(c1ccccc1)c1cc(Cl)ccc1N1C(=O)C=CC1=O,x,n,x,n,n,112
CNC(=O)c1sc(=S)n(-c2ccc(OC)cc2)c1N,n,n,n,n,n,n
CCN1CCc2nc(N)sc2C1,n,n,n,n,n,62
COCCn1c(SCC(=O)NC(=O)NC(C)(C)C)nc2ccccc21,n,n,n,n,n,n
COC1=C[C@H](C(=O)NCCOC(C)=O)[C@H](C)[C@@H](c2ccccc2)CC1=O,x,n,x,n,x,x
O=C(CC1C=CCC1)OCCN1CCN(C2CN(Cc3cn(Cc4ccccc4Cl)nn3)S(=O)(=O)C2)CC1 (configuration not stated),x,n,x,n,x,x
Cc1nc2ccc([N+](=O)[O-])cc2c(=O)n1Cc1ccc([N+](=O)[O-])cc1,n,n,n,n,n,n
C#CCN1CC(N(C)CCOC(=O)CC2C=CCC2)CS1(=O)=O (configuration not stated),x,n,x,n,x,x
